Inconclusive results are not listed. Activity calls are given as the source filed them. How the source made its calls, unless noted: active means hit-call score of the fitted dose curve at least 0.9, where 1 is the maximum; inactive means score below 0.9.
What was measured:
[1] = target: human Retinoic Acid Receptor gamma (RARg), RARG (gene 5916) (UniProt P13631); assay: ATG_RARg_TRANS: Attagene TRANS-FACTORIAL HepG2 Assay for human Retinoic Acid Receptor gamma (RARg) (AID 2283009; active means hit-call score of the fitted dose curve at least 0.9, where 1 is the maximum)
How it was run: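 Gain-of-signal relative to DMSO is reported from fluorescent capillary electrophoresis of RT-PCR reporter products. These came from HepG2 cells expressing transfected RARg-GAL4 chimeras with UAS reporters, harvested 24 h after dosing.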

[2] = target: Retinoic acid receptor RXR-alpha (Homo sapiens) (UniProt P19793); assay: ATG_RXRa_TRANS: Attagene TRANS-FACTORIAL HepG2 Assay for human Retinoid X Receptor alpha (RXRa) (AID 2283012; active means hit-call score of the fitted dose curve at least 0.9, where 1 is the maximum)
How it was run: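 Chimeric NR-GAL4 trans-activation in HepG2, 24 h treatment; reporter transcripts quantified by fluorescence on capillary electrophoresis, analysed for upward change from DMSO.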

[3] = target: human Retinoid X Receptor beta (RXRb), RXRB (gene 6257) (UniProt P28702); assay: ATG_RXRb_TRANS: Attagene TRANS-FACTORIAL HepG2 Assay for human Retinoid X Receptor beta (RXRb) (AID 2283013; active means hit-call score of the fitted dose curve at least 0.9, where 1 is the maximum)
How it was run: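 After a 24 h incubation with test chemical, transfected HepG2 cells carrying NR-Gal4 fusions and GAL4-UAS reporter transcription units yield RNA whose reporter cDNA is FAM-labelled, HpaI-cut and sized by capillary electrophoresis; increases over DMSO are scored.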

[4] = target: human Thyroid Receptor alpha (THRa1), THRA (gene 7067) (UniProt P10827); assay: ATG_THRa1_TRANS: Attagene TRANS-FACTORIAL HepG2 Assay for human Thyroid Receptor alpha (THRa1) (AID 2283014; active means hit-call score of the fitted dose curve at least 0.9, where 1 is the maximum)
How it was run: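 Reporter transcript induction, read by capillary electrophoresis of 6-FAM-labelled RT-PCR products, reflects activity of a transfected THRa1-Gal4 fusion in HepG2 liver cells. Cells were dosed for 24 h; activity was fitted in the positive direction against DMSO.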

[5] = read-out: Interleukin-1 alpha (IL1a), IL1A (gene 3552); assay: BSK_BE3C_IL1a: BioMAP Diversity Plus: BE3C Assay for Interleukin-1 alpha (IL1a) Biomarker Activity (AID 2283016); settings: primary human bronchial epithelial cells; actives raise or lower the signal
How it was run: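 Measured in human lung primary bronchial epithelial cells: IL-1a by ELISA at 24 h after dosing, with bidirectional fitting against DMSO.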

[6] = read-out: Monocyte Chemoattractant Protein-1 (MCP1), CCL2 (gene 6347); assay: BSK_3C_MCP1: BioMAP Diversity Plus: 3C Assay for Monocyte Chemoattractant Protein-1 (MCP1) Biomarker Activity (AID 2283017); settings: primary human endothelial cells (HUVEC); actives raise or lower the signal
How it was run: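 ELISA read-out of MCP-1 from human umbilical vein endothelial cell cultures harvested 24 h post-dosing. Gain or loss of signal was fitted relative to DMSO.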

[7] = read-out: Monocyte Chemoattractant Protein-1 (MCP1), CCL2 (gene 6347); assay: BSK_4H_MCP1: BioMAP Diversity Plus: 4H Assay for Monocyte Chemoattractant Protein-1 (MCP1) Biomarker Activity (AID 2283018); settings: primary human endothelial cells (HUVEC); actives raise or lower the signal
How it was run: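 Primary human umbilical vein endothelium is exposed to chemical for 24 h before MCP-1 is assayed by ELISA. Concentration-response fitted bidirectionally relative to DMSO.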

[8] = read-out: Human Leukocyte Antigen - DR isotype (HLADR), HLA-DRA (gene 3122); assay: BSK_3C_HLADR: BioMAP Diversity Plus: 3C Assay for Human Leukocyte Antigen - DR isotype (HLADR) Biomarker Activity (AID 2283019); settings: primary human endothelial cells (HUVEC); actives raise or lower the signal
How it was run: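 ELISA readout of surface HLA-DR on human umbilical vein endothelium, taken 24 h after chemical treatment. Gain- and loss-of-signal were both fitted relative to DMSO.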

[9] = read-out: Monokine induced gamma interferon (MIG), CXCL9 (gene 4283); assay: BSK_3C_MIG: BioMAP Diversity Plus: 3C Assay for Monokine induced gamma interferon (MIG) Biomarker Activity (AID 2283021); settings: primary human endothelial cells (HUVEC); actives raise or lower the signal;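 on AC50: MIG protein level measured by immunoassay in the treated endothelial cultures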
How it was run: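 ELISA-measured MIG in dosed HUVEC 3C cultures at 24 h, analysed by bidirectional fitting with DMSO defining baseline activity.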

[10] = BSK_3C_SRB: Viability Assessment in the BioMAP Diversity Plus: 3C Assay (AID 2283023); settings: primary human endothelial cells (HUVEC);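 further: fitted both ways against DMSO so a hit may be signal rise or drop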
How it was run: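 Absorbance at 560 nm of sulforhodamine B-stained (0.1%) total protein served as a cytotoxicity readout in human umbilical vein endothelial cells, 24 h after chemical treatment. Signal was fitted bidirectionally relative to DMSO.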

[11] = read-out: Matrix Metallopeptidase 1 (MMP1), MMP1 (gene 4312); assay: BSK_BE3C_MMP1: BioMAP Diversity Plus: BE3C Assay for Matrix Metallopeptidase 1 (MMP1) Biomarker Activity (AID 2283024); settings: primary human bronchial epithelial cells; actives raise or lower the signal
How it was run: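 In this multiplexed primary-cell system, human bronchial epithelium received chemicals for 24 h before an ELISA for MMP1. Values reflect bidirectional fits normalised to the DMSO baseline.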

[12] = BSK_3C_Vis: BioMAP Diversity Plus: 3C Assay for Morphology Visualization (AID 2283025); settings: primary human endothelial cells (HUVEC);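 further: fitted both ways so gain or loss versus DMSO counts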;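 on AC50: light microscopy image of cell morphology used as background control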
How it was run: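 Light-microscopy morphology readout, 24 h exposure, human primary umbilical vein endothelium; analysed relative to DMSO with bidirectional fitting.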

[13] = read-out: Pselectin, SELP (gene 6403); assay: BSK_4H_Pselectin: BioMAP Diversity Plus: 4H Assay for Pselectin Biomarker Activity (AID 2283026); settings: primary human endothelial cells (HUVEC); actives raise or lower the signal
How it was run: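 Bidirectional fits against DMSO gave the endpoint. Cells: primary human umbilical vein endothelium, chemical-treated for 24 h before ELISA detection of P-selectin.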

[14] = BSK_4H_SRB: Viability Assessment in the BioMAP Diversity Plus: 4H Assay (AID 2283027); settings: primary human endothelial cells (HUVEC);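 further: cells exposed to compound for 24 h before staining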;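 on AC50: curves fitted both ways versus DMSO so AC50 may be loss or gain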
How it was run: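 Cytotoxicity read-out in primary human endothelial cells: after 24 h compound exposure, cells were TCA-fixed (10%), stained with 0.1% SRB and absorbance taken at 560 nm. Values fitted in both directions relative to DMSO.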

[15] = BSK_BE3C_SRB: Viability Assessment in the BioMAP Diversity Plus: BE3C Assay (AID 2283028); settings: primary human bronchial epithelial cells;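 on AC50: fitted both ways so AC50 may mark signal gain or loss versus DMSO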
How it was run: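 Cells (human bronchial epithelial, primary) are treated with chemicals, and after 24 h the parallel cultures are fixed in 10% TCA. These are then stained with 0.1% SRB and read at 560 nm. Gain or loss of signal is fitted relative to DMSO.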

[16] = read-out: Thrombomodulin, THBD (gene 7056); assay: BSK_3C_Thrombomodulin: BioMAP Diversity Plus: 3C Assay for Thrombomodulin Biomarker Activity (AID 2283029); settings: primary human endothelial cells (HUVEC); actives raise or lower the signal
How it was run: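 In a multiplexed primary-cell system, human umbilical vein endothelium received chemical and was assayed 24 h later for thrombomodulin by ELISA. Parallel cultures were SRB-stained (0.1% SRB after 10% TCA fixation, read at 560 nm) to flag cytotoxicity.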

[17] = read-out: E-selectin (Homo sapiens) (UniProt P16581); assay: BSK_3C_Eselectin: BioMAP Diversity Plus: 3C Assay for Eselectin Biomarker Activity (AID 2283015); settings: primary human endothelial cells (HUVEC); actives raise or lower the signal
How it was run: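 ELISA read-out of E-selectin on endothelial monolayers after 24 h chemical treatment. Human umbilical vein primary cells served as the system, with DMSO defining baseline activity for bidirectional fitting.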

[18] = target: human Vitamin D Receptor (VDR), VDR (gene 7421) (UniProt P11473); assay: ATG_VDR_TRANS: Attagene TRANS-FACTORIAL HepG2 Assay for human Vitamin D Receptor (VDR) (AID 2283022; active means hit-call score of the fitted dose curve at least 0.9, where 1 is the maximum)
How it was run: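 Steps: transfect HepG2 with GAL4-UAS-driven reporter constructs; dose compounds 24 h; isolate RNA, reverse-transcribe, PCR-amplify with 6-FAM-labelled primer extension and HpaI digestion; quantify fragments by capillary electrophoresis relative to DMSO.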

[19] = read-out: Interleukin-8 (IL8), CXCL8 (gene 3576); assay: BSK_3C_IL8: BioMAP Diversity Plus: 3C Assay for Interleukin-8 (IL8) Biomarker Activity (AID 2283020); settings: primary human endothelial cells (HUVEC); actives raise or lower the signal
How it was run: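 Using DMSO-treated wells as the baseline, bidirectional curve fitting was applied to ELISA-measured IL-8 from human umbilical vein endothelial cultures sampled 24 h after compound addition.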

Measured: AC50

Sequence of human Vitamin D Receptor (VDR), VDR (gene 7421) (P11473 whole entry, looked up, the tested form may be a part): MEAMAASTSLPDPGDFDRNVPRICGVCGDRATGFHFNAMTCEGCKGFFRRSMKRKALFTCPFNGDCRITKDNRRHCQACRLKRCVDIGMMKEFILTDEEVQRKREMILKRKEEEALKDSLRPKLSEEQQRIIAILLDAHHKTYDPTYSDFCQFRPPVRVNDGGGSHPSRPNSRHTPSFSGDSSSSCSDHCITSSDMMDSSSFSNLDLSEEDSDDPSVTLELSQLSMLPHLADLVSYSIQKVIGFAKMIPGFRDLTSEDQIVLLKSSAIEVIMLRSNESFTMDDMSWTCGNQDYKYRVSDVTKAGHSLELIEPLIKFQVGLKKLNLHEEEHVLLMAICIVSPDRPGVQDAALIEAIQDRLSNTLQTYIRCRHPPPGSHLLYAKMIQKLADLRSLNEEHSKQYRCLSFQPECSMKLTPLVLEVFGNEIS
Sequence of human Thyroid Receptor alpha (THRa1), THRA (gene 7067) (P10827 whole entry, looked up, the tested form may be a part): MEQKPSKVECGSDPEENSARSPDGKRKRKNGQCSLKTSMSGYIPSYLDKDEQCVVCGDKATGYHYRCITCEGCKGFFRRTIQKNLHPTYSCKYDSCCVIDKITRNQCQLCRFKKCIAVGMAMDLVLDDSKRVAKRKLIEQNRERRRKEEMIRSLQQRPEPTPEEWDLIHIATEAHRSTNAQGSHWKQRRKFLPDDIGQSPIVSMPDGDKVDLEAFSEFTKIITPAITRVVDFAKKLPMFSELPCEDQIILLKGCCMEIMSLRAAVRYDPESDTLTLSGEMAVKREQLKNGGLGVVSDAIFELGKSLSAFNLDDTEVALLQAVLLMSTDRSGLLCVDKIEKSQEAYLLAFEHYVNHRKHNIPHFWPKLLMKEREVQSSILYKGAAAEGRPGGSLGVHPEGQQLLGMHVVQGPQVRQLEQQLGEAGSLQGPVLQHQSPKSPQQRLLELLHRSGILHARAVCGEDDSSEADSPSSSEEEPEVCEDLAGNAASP
Sequence of E-selectin (Homo sapiens) (P16581 whole entry, looked up): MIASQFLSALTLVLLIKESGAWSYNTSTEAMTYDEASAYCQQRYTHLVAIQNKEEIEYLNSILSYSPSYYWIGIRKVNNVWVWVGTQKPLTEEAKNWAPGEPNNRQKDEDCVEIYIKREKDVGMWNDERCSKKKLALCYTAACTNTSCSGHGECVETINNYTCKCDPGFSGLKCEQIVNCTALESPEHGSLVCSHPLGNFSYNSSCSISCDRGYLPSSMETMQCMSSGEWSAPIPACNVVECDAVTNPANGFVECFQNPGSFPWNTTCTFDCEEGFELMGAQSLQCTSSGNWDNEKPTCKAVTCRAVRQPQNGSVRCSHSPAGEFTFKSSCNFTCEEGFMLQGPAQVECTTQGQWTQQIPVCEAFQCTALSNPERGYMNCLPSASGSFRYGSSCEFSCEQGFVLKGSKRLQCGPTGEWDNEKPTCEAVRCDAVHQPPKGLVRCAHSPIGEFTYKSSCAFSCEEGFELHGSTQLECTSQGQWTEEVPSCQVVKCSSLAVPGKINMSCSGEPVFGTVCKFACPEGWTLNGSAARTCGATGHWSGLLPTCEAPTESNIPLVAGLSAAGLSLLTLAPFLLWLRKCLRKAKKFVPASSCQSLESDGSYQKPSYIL
Sequence of human Retinoid X Receptor beta (RXRb), RXRB (gene 6257) (P28702 whole entry, looked up, the tested form may be a part): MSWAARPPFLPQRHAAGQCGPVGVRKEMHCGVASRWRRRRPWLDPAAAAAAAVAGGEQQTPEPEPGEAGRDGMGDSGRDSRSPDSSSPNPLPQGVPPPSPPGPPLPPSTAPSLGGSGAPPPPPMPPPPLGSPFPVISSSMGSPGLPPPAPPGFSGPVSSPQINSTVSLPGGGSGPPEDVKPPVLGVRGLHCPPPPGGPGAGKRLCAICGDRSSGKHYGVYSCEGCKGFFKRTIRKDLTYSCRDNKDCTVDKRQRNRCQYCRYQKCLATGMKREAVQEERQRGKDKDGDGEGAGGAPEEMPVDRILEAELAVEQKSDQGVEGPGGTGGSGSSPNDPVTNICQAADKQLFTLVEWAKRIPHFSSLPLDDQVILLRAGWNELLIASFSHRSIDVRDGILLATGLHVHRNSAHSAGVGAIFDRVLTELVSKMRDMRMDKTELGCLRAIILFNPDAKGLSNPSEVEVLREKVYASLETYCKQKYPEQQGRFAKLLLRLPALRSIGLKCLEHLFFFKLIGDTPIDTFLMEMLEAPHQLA
Sequence of Retinoic acid receptor RXR-alpha (Homo sapiens) (P19793 whole entry, looked up, the tested form may be a part): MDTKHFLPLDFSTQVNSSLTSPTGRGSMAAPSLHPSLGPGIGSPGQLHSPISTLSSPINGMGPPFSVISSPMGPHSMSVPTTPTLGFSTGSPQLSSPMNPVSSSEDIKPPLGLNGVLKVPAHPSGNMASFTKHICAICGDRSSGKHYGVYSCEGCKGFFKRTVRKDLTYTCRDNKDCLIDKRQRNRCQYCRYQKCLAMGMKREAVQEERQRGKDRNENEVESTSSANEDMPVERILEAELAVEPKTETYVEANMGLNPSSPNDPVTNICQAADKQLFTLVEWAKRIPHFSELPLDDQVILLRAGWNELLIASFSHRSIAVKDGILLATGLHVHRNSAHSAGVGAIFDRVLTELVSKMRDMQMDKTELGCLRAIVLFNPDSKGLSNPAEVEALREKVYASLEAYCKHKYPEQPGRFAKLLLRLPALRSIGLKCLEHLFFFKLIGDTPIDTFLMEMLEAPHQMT
Sequence of human Retinoic Acid Receptor gamma (RARg), RARG (gene 5916) (P13631 whole entry, looked up, the tested form may be a part): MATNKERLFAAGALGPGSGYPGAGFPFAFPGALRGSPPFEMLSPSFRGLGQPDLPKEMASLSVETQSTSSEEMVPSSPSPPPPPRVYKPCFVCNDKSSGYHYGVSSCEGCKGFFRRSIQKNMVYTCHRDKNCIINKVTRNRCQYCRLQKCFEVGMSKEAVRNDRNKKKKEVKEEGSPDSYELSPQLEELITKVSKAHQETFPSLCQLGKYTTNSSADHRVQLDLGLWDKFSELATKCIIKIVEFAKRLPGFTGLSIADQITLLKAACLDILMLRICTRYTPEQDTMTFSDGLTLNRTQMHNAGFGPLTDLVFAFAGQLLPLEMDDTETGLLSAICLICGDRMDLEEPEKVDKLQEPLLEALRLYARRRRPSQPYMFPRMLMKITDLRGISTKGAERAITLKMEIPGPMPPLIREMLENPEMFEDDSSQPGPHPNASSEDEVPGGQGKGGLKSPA

CC(C)N(C(=O)SCC(Cl)=C(Cl)Cl)C(C)C
active: [6] 31.1 µM | [7] 32.2 µM | [8] 32.9 µM | [9] 38.3 µM | [10] 29.8 µM | [12] 37.2 µM | [13] 31.5 µM | [14] 33.4 µM
inactive: [1] | [2] | [3] | [4] | [5] | [11] | [15] | [16]

CC1=NNC(=O)N(/N=C/c2cccnc2)C1
not listed: [19]
inactive: all other assays above

CCCOc1nn(C(=O)NS(=O)(=O)c2ccccc2C(=O)OC)c(=O)n1C
not listed: [3] | [5] | [18] | [19]
inactive: all other assays above

CCOC(=O)CC(SP(=O)(OC)OC)C(=O)OCC (configuration not stated)
not listed: [17] | [18]
inactive: all other assays above

CCOP(=O)(NC(C)C)Oc1ccc(SC)c(C)c1 (configuration not stated)
not listed: [4] | [5] | [17] | [18]
inactive: all other assays above

CC(Oc1cccc(Cl)c1)C(=O)O (configuration not stated)
not listed: [2] | [3] | [4] | [17] | [18]
inactive: all other assays above

CSc1nnc(C(C)(C)C)c(=O)n1N
not listed: [8] | [18]
inactive: all other assays above

CCCSP(=O)(OCC)SCCC
not listed: [4] | [5] | [17] | [19]
inactive: all other assays above

Cc1ccn2nc(S(=O)(=O)Nc3c(F)cccc3F)nc2n1
active: [14] 0.229 µM
not listed: [4] | [5] | [17] | [18]
inactive: all other assays above

C#CCC1=C(C)C(OC(=O)C2C(C=C(C)C)C2(C)C)CC1=O (configuration not stated)
active: [17] 36 µM | [6] 32.2 µM | [7] 20.6 µM | [8] 20 µM | [19] 30.7 µM | [10] 28.5 µM | [13] 31.6 µM | [14] 33.8 µM | [15] 18 µM
inactive: [1] | [2] | [3] | [9] | [18] | [11] | [12] | [16]

CCC(=O)Nc1ccc(Cl)c(Cl)c1
active: [8] 6.03 µM | [12] 9.8 µM
not listed: [1] | [4] | [5] | [17] | [18] | [19]
inactive: all other assays above
